# Screening data deposited in PubChem BioAssay by National Center for Advancing Translational Sciences (NCATS).
# Pf growth 48h: inhibits P. falciparum growth in the first generation, 48 h. Potency, µM (doses to about 28.7 µM), hits mostly inhibitors. P. falciparum luciferase growth in erythrocytes, 48 h. 310,000 tested, 5.9% active. AID 504832
#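 Here the parasites carry a stable luciferase gene and grow inside erythrocytes in Albumax-based RPMI medium with compound for one erythrocytic cycle. Activity is scored as loss of luminescent signal.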
# Shiga inhibitor: blocks Shiga toxin action in Vero cells | inhibition, % at 38.7 µM | AID 2315 | 290,000 tested, 9.2% active | Vero cells, Shiga toxin protein synthesis inhibition reporter; in the data active means inhibition mostly above about 28%, no sharp cut-off; inactive means mostly below about 43%
# NS1 function inh: blocks influenza NS1 protein function; Potency, µM (top dose mostly 46.1 µM); 270,000 tested, 0.4% active; AID 2326; calls by dose curve; further: actives are rising curves; nearly all actives have a fitted effect of over 50% in size
#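 Read-out: OD600 growth recovery of NS1-expressing budding yeast. Cells grown overnight at 30C in -URA glucose medium, washed, resuspended and diluted 1:100 in 2% galactose assay medium, pH 6.0. Same strain lacking NS1 served as positive control.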
# CHX counter: counter-screen hit for Shiga toxin inhibitors, cycloheximide; 300,000 tested, 12% active; max response, %; cell reporter, cycloheximide protein synthesis inhibition counterscreen; AID 2314; in the data active means max response mostly above about 13%, no sharp cut-off; inactive means mostly below about 14%; further: read at 38.3 µM for the half of the compounds with a filed dose
# SARS PLpro yeast: inhibitors of SARS-CoV papain-like protease in yeast; S. cerevisiae expressing SARS-CoV PLpro, growth rescue; Potency, µM (titrated, usually from 32.9 µM), hits mostly activators; 330,000 tested, 0.19% active; AID 485353; calls by dose curve; further: nearly all actives have a fitted effect of over 55% in size
# Pf growth 96h: inhibits malaria parasite growth, 96 h; 320,000 tested, 6.9% active; AID 504834; Potency, µM (series often up to 28.7 µM), actives largely listed as inhibitors; P. falciparum luciferase reporter growth, 96 h
#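 P. falciparum expressing integrated firefly luciferase grown in erythrocytes (2% hematocrit, 0.05% parasitemia final) with compounds for 96 hours at 37 C, 5% CO2. Growth inhibition read as loss of luminescence after adding luciferase detection reagent.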
# Hits are given with their value; – = inactive; ? = inconclusive; · = not tested or not shown; + = active, no number; [ ] = dose if it differs, or a comment. Shown are actives, neighbours in structure and some others; about 21% of the full set was active somewhere. Unless noted, the call rests on the fitted dose curve; in most records, active means well fitted inhibition curve with a large enough effect; inconclusive means small, poorly fitted or top-dose-only effect, or another doubt; inactive means no such curve, though single readings can be large or run the other way.
SMILES,Pf growth 48h,Shiga inhibitor,NS1 function inh,CHX counter,SARS PLpro yeast,Pf growth 96h
CCN(Cc1ccccc1)C(=O)CCS(=O)(=O)c1ccc2c(c1)n(C)c(=O)c(=O)n2C,–,–,–,–,–,3.7µM
CCSc1nc2sc3c(c2c2[n+]1CC(CBr)O2)CCCC3 (stereo not given),–,–,–,17,–,–
C/C(=N\Nc1ccccc1C(=O)O)c1ccncc1,–,42.9,–,18.3,–,–
CC(C)(C)c1ccc(C2(C)NC(=O)N(CC(=O)NC3CCS(=O)(=O)C3)C2=O)cc1 (stereo not given),?,·,·,·,–,–
O=C(NCc1nc(-c2ccccc2)cs1)c1ccccc1,–,30,–,19,–,–
C=CCN(CC=C)C(=O)c1ccc2nc(Cc3ccc(OC)c(OC)c3)oc2c1,?,–,–,17.1,–,?
O=C(ONc1ccc(N=NC(=O)c2ccccc2O)cc1)c1ccccc1,–,–,–,–,–,–
COc1ccc(-c2csc(=NCCO)n2-c2ccccc2)cc1,–[0.00184 µM],71,–,17,–,–
O=C(Nc1ccc(N2CCOCC2)c(Cl)c1)C1CCCCC1,–,–,–,52,–,–
Cc1ccc(-c2nc(C#N)c(NCC3CCCO3)o2)cc1 (stereo not given),–,82,–,25,–,–
COc1ccc(C)cc1NC(=O)C1CC(=O)N(CCc2ccccc2)C1 (stereo not given),–,–,·,–,–,–
CCOC(=O)C1=C(N)Oc2c(oc(CO)cc2=O)C1c1ccccc1 (stereo not given),–,–,·,–,–,?
CNC(=O)c1ccc(-c2nc(-c3ccccc3)cs2)cc1,–,43,–,32,–,–
N/C(=N\OC(=O)COc1ccc(Cl)cc1)c1cccnc1,–,62,–,15,–,–
CC(C)CC(c1nnnn1C(C)C)N1CCN(c2ccccc2)CC1 (stereo not given),–,–,–,–,–,–
O=C(Nc1ccc(-c2nnco2)cc1)c1ccccc1,–,68,–,14,–,–
CCCNC(=O)N1[C@H]2CC[C@@H]1C(C(=O)OC)=C(c1ccc(-c3ccccc3)c(F)c1)C2,9.3µM,·,·,·,–,?
Cc1cccc2c(C(=O)N3CCN(c4ccccn4)CC3)cc(-c3cccc(Br)c3)nc12,?,–,–,–,–,?
Cc1ccccc1NC(=O)Cc1nnc(SCC(=O)NC2=NCCS2)n1C,–,–,–,–,–,?
C=CCc1ccccc1OCC(O)CN1CCN(c2ccc(C)cc2)CC1 (stereo not given),?,–,–,–,–,9.3µM
CS(=O)(=O)N(CC(=O)N1CCN(Cc2ccccc2)CC1)c1cccc(Cl)c1,·,–,–,–,–,–
O=C(O)c1ccc(-c2nc(-c3ccccc3Cl)cs2)cc1,–,143,–,29,–,–
NC(=O)C1CCCN(C(=O)c2ccc3nc(Cc4cccc(Cl)c4)oc3c2)C1 (stereo not given),?,–,–,–,–,?
COc1cccc(CN2CCC(Oc3ccc(C(=O)N4CCCCC4)cc3)CC2)c1O,?,–,–,–,–,–
CC(C)(C)c1cc(NC(=O)c2cccc(S(=O)(=O)N3CCOCC3)c2)no1,?,–,–,–,–,?
SMILES,Pf growth 48h,Shiga inhibitor,NS1 function inh,CHX counter,SARS PLpro yeast,Pf growth 96h
COc1ccc(/C=C/C(=O)OCC(=O)Nc2cccc(S(=O)(=O)NC3=NCCCCC3)c2)cc1,·,·,·,·,–,·
c1cc(-c2noc(CC3CCCCC3)n2)ccn1,?,122.3,–,–,–,–
Cc1ccc(C(=O)CSc2ncn[nH]2)cc1,–,–,–,20,–,?
Cc1cc(F)ccc1S(=O)(=O)NCC(c1cccnc1)N1CCc2ccccc21 (stereo not given),?,–,–,–,–,–
CCc1ccc(C(=O)Cn2ncc(Cl)c(Cl)c2=O)cc1,–,–,–,17,–,–
CCSc1nnc(NC(=O)NC2CCCCC2)s1,–,48.9,·,35.7,–,?
O=C(NNc1cc(N2CCOCC2)nc(N2CCOCC2)n1)c1ccc(Cl)c(Cl)c1,–,–,–,–,–,–
Cc1ccccc1C(=O)NCCn1cc(SCC(=O)NCC2CCCO2)c2ccccc21 (stereo not given),?,–,–,–,–,–
CCc1ccc(-c2cnc3ccccc3n2)cc1NC(=O)CNC(=O)c1ccccc1,–,105,–,37,–,–
Fc1cccc(/C=C2\CCCC3=C2NC(=S)NC3c2cccc(F)c2)c1 (stereo not given),2.6µM,–,–,–,–,4.1µM
COc1ccc(S(=O)(=O)Nc2ccccc2C(=O)N2CCOCC2)cc1Br,–,–,–,–,–,–
COc1ccc(CC(=O)Nc2ccc(-c3nnc(-c4ccccc4)o3)cc2)cc1OC,–,–,?,15,–,·
NCC(=O)Nc1ccccc1,·,·,–,·,·,·
CC(C)CN(CCCNC(=O)CN1C(=O)COc2ccc(S(=O)(=O)N3CCCC3)cc21)CC(C)C,12µM,–,·,–,–,?
O=C(Nc1cccc(Cl)c1)NC1CCN(C2CCCCC2)C1 (stereo not given),?,·,–,–,–,12µM
Cc1cc(C)c(C#N)c(SCc2c(F)cccc2[N+](=O)[O-])n1,?,–,–,–,–,–
Cc1ccc(SCCC(=O)N(C)C)cc1,–,–,?,17.0,–,–
CCn1c(O)c(/C=N/NC(=O)c2ccccc2)c(=O)n(CC)c1=S,–,52,–,47,–,–
C/C(=N\NC(=O)c1ccncc1)c1ccc(N2CCOCC2)cc1,–,·,·,·,–,–
CCOC(=O)N1CCN(C(=O)c2cc(-n3cnnc3)ccc2Cl)CC1,–,–,–,–,–,–
O=C(CSc1ccccn1)N/N=C/c1cc([N+](=O)[O-])ccc1O,?,–,–,–,–,?
O=C(CN1C(=O)C2C3C=CC(C4CC34)C2C1=O)OCC(=O)c1ccccc1 (stereo not given),–,–,–,–,–,?
COc1ccc2nc(N(Cc3ccccc3)C(=O)CCNC(C)=O)sc2c1,–,44,–,–,–,–
c1cncc(-c2nc3ccccn3c2Nc2ccc3c(c2)OCCO3)c1,·,–,–,–,–,–
CCOC(=O)C1C(=O)C=C(c2ccc(C)cc2)CC1c1ccco1 (stereo not given),?,54,–,21,–,–
SMILES,Pf growth 48h,Shiga inhibitor,NS1 function inh,CHX counter,SARS PLpro yeast,Pf growth 96h
Cc1oc2cc3oc(=O)c(CCC(=O)NCCCN4CCOCC4)c(C)c3cc2c1C,–,–,–,+,–,?
CC(C)CCNC(=O)C(=O)NC1CCCC1,–,37,–,11,–,–
CCOC(=O)c1ccc(NC(=O)C2C3C=CC(O3)C2C(=O)O)cc1 (stereo not given),–,–,–,–,–,–
O=C(CCNC(=O)c1ccccc1Cl)NCC(c1ccc(F)cc1)N1CCOCC1 (stereo not given),–,·,·,·,–,–
Cn1c(=O)oc2cc(S(=O)(=O)CCC(=O)N3CCN(c4ccccc4F)CC3)ccc21,–,–,–,–,–,?
CN(C)S(=O)(=O)Nc1ccc(NS(=O)(=O)N(C)C)c(S(=O)(=O)c2ccccc2)c1,–,–,–,–,–,·
CC(=O)Oc1ccccc1N(C(C)=O)S(=O)(=O)c1cccc([N+](=O)[O-])c1,?,–,–,–,–,–
CCOC(=O)Nc1cc(NC(=O)OCC)c(C)nc1C,–,–,–,–,–,–
